This excerpt belongs to a sample that is enriched for hits.
Methyltransferases = Primary Screen for Target Class Profiling of Small Molecule Inhibitors of Methyltransferases | actives 3.9% (n = 25,000) | purified enzyme, MTase-Glo SAH luminescence; stronger effect = lower value | AID 1745853, 2022 | calls only at 40 µM; call rule not given here
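Each enzyme was assayed with SAM and its substrate. SAH formation detected by MTase-Glo luminescence; single-point 40 uM screen[…].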
* = called active by the depositor; i = inactive; + = active, no number. % is set by controls: 0 for no effect and ±100 for the full control effect.

SMILES	Methyltransferases
COc1cc(/C=C/c2cc(O)cc(O[C@@H]3O[C@H](CO)[C@@H](O)[C@H](O)[C@H]3O)c2)ccc1O	+
COc1cc2nc(N3CCCN(C)CC3)nc(NC3CCN(Cc4ccccc4)CC3)c2cc1OC	+
O=C(Cn1ccc2cc(S(=O)(=O)N3CCCC3)ccc21)NCCC1=CCCCC1	i
O=C(CCn1ccc2cc(S(=O)(=O)N3CCCCC3)ccc21)N1CCC(N2CCCCC2)CC1	i
C=C1C(=O)O[C@@H]2/C=C(\CO)CC/C=C(/C=O)C[C@H](O)[C@@H]12	+
CCC(C)NC(=O)c1ccc2c(=O)n(C)c3nn(CC(=O)N(C)c4ccc(F)cc4)c(=O)n3c2c1 (configuration not stated)	i
NCC1CCN(c2nccc(-c3ccc4ccccc4c3)n2)CC1	i
C=C1C(=O)OC2C(OC(=O)C=C(C)C)C(C)=C3C(=O)C=C(C)C3C(O)C12 (configuration not stated)	+
CC(=O)c1c(C)c2cnc(Nc3ccc(N4CCNCC4)cn3)nc2n(C2CCCC2)c1=O	i
N#C/C(=C\c1ccc(O)c(O)c1)C(=O)Nc1ccccc1	i
CCN(CC)CCCN1C(=O)c2cc3occc3n2CC1(C)C(=O)NC1CCCCCCC1 (configuration not stated)	i
CCOc1ccc(CCN2C(=O)c3ccc(-c4ccco4)n3CC2(C)C(=O)NCc2ccc(Cl)cc2)cc1 (configuration not stated)	i
COc1cc(C2Oc3c(OC)cc(/C=C/C(=O)OC[C@H]4O[C@@H](OC(C)(C)C(=O)O)[C@H](O)[C@@H](O)[C@@H]4O)cc3C2CO)ccc1O (some centres not stated)	+
CCN1C(=O)c2cc(C(=O)NCc3ccc(N(C)C)cc3)nn2CC1(C)C(=O)NC1CCCC1 (configuration not stated)	i
O=C(Cn1nc2nc(Nc3ccc(F)cc3)ccn2c1=O)Nc1ccccc1Cl	i
COc1cc(/C=C/CO)ccc1O[C@@H]1O[C@H](CO)[C@@H](O)[C@H](O)[C@H]1O	i
NC1(Cc2ccc(Cl)cc2)CCN(c2ncnc3[nH]ccc23)CC1	+
O=C(NCc1ccc2c(c1)OCO2)c1n[nH]nc1Nc1ccc(Cl)cc1	i
O=C1CN(Cc2ccc(Br)cc2)S(=O)(=O)c2ccccc2N1Cc1cccc(F)c1	i
CCCNC(=O)Cn1nc2nc(Nc3ccc(F)cc3)ccn2c1=O	i
CSc1ccc(CCN2C(=O)c3ccc(-c4ccccc4)n3CC2(C)C(=O)NC2CCCC2)cc1 (configuration not stated)	i
COc1cc(C2Oc3c(OC)cc(/C=C/C(=O)OC4CC(O)(C(=O)O)CC(O)C4O)cc3C2CO)ccc1O (configuration not stated)	+
CCOC(=O)CNC(=O)N1Cc2c(sc3c2CCCC3)-n2cccc2C1c1ccc(SC)cc1 (configuration not stated)	i
CCOc1ccccc1CNC(=O)C(CC)n1ccc2cc(S(=O)(=O)N3CCCCC3)ccc21 (configuration not stated)	i
CC(C)CCNC(=O)C1(C)Cn2c(ccc2-c2ccco2)C(=O)N1CCCc1ccccc1 (configuration not stated)	i
SMILES	Methyltransferases
COc1cc(C(O)CO)ccc1O (configuration not stated)	i
c1ccc(N2CCN(CCc3nn[nH]n3)CC2)cc1	i
CC1(C(=O)NC2CCCCCC2)Cn2c(nc3ccccc32)C(=O)N1Cc1cccc(Cl)c1 (configuration not stated)	i
Cc1ccc(C(=O)Cn2nc3n(C)c(=O)c4ccc(C(=O)NC5CCCC5)cc4n3c2=O)cc1	i
CCC(C)NC(=O)c1ccc2c(=O)n(C)c3nnc(SCC(=O)Nc4ccccc4F)n3c2c1 (configuration not stated)	i
O=C(CCc1nnc2n(Cc3ccc(Cl)cc3)c(=O)c3ccccc3n12)N1CCC(N2CCCCC2)CC1	+
CC1(C(=O)NCc2ccccc2)Cn2nc(-c3ccccc3)cc2C(=O)N1c1ccc2c(c1)OCO2 (configuration not stated)	i
CCOC(=O)[C@@H](N)Cc1ccc(-c2cc(O[C@H](c3ccc(Cl)cc3-n3ccc(C)n3)C(F)(F)F)nc(N)n2)cc1	+
CCn1c(=O)c(-c2ccc(-c3cncs3)cc2Cl)cc2cnc(Nc3ccc(N4CCN(C)CC4)cc3)nc21	i
C[C@H](Oc1ccc(S(C)(=O)=O)cc1C(=O)N1CCN(c2ncc(C(F)(F)F)cc2F)CC1)C(F)(F)F	i
CCC(C)NC(=O)c1ccc2c(=O)n(C)c3nn(Cc4cc(C)ccc4C)c(=O)n3c2c1 (configuration not stated)	i
O=C(CCn1ccc2cc(S(=O)(=O)N3CCCC3)ccc21)NCCc1cccs1	i
CC1(C)CCC[C@]2(C)C1CC=C(CO)[C@H]2CC/C(=C/CO)CO (some centres not stated)	i
COc1ccc(N2CCN(C(=O)CCc3nnc4n(CC(C)C)c(=O)c5ccccc5n34)CC2)cc1	i
C/C(=N\N=C(N)N)c1cc(NC(=O)CCCCCCCCC(=O)Nc2cc(/C(C)=N/N=C(N)N)cc(/C(C)=N/N=C(N)N)c2)cc(/C(C)=N/N=C(N)N)c1	+
CC(C)CCNC(=O)c1cc2n(n1)CC(C)(C(=O)NC1CCCCCC1)N(C)C2=O (configuration not stated)	i
CCN1C(=O)c2cc(C(=O)Nc3ccc(C(C)C)cc3)nn2CC1(C)C(=O)NC1CCCC1 (configuration not stated)	i
C=C1C(=O)OC2C1CCC1(C)C(O)CCC(=C)C21 (configuration not stated)	+
CC(C)CNC(=O)c1ccc2c(=O)n(C(C)C)c3nn(CC(=O)NCc4ccccc4)c(=O)n3c2c1	i
CC(CN1C(=O)c2ccc(-c3ccco3)n2CC1(C)C(=O)NC1CCCCCC1)c1ccccc1 (configuration not stated)	i
CCc1ccc(N2C(=O)c3cc(-c4ccc(OC)cc4)nn3CC2(C)C(=O)NC2CCCCC2)cc1 (configuration not stated)	i
COc1cccc(CN2C(=O)c3ccc(-c4ccco4)n3CC2(C)C(=O)NC2CCCCCCC2)c1 (configuration not stated)	i
CCNc1ncnc2sc3c(c12)CCN(C(=O)COC)C3	i
COc1ccc(-c2cnc3[nH]cc(CC(=O)N4CCNC(=O)C4)c3c2)cc1	i
CCC(C)NC(=O)c1ccc2c(=O)n(C)c3nn(CC(=O)Nc4cc(C)cc(C)c4)c(=O)n3c2c1 (configuration not stated)	i
CC1(C(=O)NCc2ccccc2)Cn2c(ccc2-c2ccco2)C(=O)N1Cc1ccc(Cl)cc1 (configuration not stated)	i
COc1cc(C(=O)OCC2=CCC3C(C(=O)O)=COC(O[C@@H]4O[C@H](CO)[C@@H](O)[C@H](O)[C@H]4O)C23)ccc1O (some centres not stated)	i
OC[C@H]1O[C@@H](OC(CCCCc2ccc(O)cc2)CCc2ccc(O)cc2)[C@H](O[C@@H]2OC[C@](O)(CO)[C@H]2O)[C@@H](O)[C@@H]1O (some centres not stated)	i

Screening data from PubChem.
